Laboratory results reported in PubChem BioAssay AID619 (University of Pittsburgh Molecular Library Screening Center, 2007).
Out of some 97,000 compounds screened, about 520 (0.54%) were called active. The full list was thinned out, with actives kept by preference. A number with no mark means an inactive call.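 Rule for the calls: active = inhibition of 50% or more in the single-concentration screen; inactive = inhibition below 50%.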

Biological target: Serine/threonine-protein kinase PLK1 (Homo sapiens) (UniProt P53350)
Sequence (P53350 whole entry, looked up): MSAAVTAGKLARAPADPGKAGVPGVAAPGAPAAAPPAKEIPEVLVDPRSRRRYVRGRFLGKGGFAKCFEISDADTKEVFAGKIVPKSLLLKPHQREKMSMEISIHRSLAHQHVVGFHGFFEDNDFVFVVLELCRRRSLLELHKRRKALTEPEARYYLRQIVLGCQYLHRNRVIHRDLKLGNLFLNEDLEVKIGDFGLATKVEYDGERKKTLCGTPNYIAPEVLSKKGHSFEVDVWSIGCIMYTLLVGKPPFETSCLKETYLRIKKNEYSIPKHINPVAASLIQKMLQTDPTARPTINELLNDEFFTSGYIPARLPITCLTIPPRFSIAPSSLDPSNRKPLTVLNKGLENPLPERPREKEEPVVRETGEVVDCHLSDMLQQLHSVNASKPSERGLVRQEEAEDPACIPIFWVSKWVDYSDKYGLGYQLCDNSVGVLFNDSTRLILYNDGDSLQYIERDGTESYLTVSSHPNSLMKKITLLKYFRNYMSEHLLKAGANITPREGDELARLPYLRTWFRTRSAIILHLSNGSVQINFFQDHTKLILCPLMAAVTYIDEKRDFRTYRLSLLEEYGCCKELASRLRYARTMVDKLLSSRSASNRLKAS
Assay: Plk1 peptide phosphorylation blockers – biochemical, TR-FRET, primary screen (AID 619);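 note: 0% = DMSO max control and 100% = H-89 dihydrochloride min control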
Details: recombinant PLK1 kinase, at 10 µM, hits give high values

SMILES | inhibition
CCCc1nnc(NC(=O)c2cccs2)s1 | -6.49%
Cc1ccc(C(=O)N/C(=C/C=C/c2ccccc2)C(=O)NCc2ccco2)cc1 | -5.76%
CCOc1ccccc1C1CC(c2ccc(Cl)cc2)Nc2nc(N)nn21 (stereo unspecified) | -12.7%
CCCC(=O)n1nc(-c2ccccc2)nc1N | -4.99%
CCn1c(SCC(=O)Nc2ccc(OC)c(OC)c2)nnc1-c1c[nH]c2ccccc12 | -21.5%
O=C(NCCCN1CCOCC1)c1cc2c(s1)CCC2 | 12.4%
COc1ccc(-n2cnc3cc(NCc4ccco4)ccc32)cc1 | -1.91%
COc1ccc(C2Nc3ccccc3C(=O)N2Cc2ccccc2)cc1Cn1nnc2ccccc21 (stereo unspecified) | -11.2%
CCOC(=O)c1cc(C#N)c(N2CCCCC2)nc1-c1ccccc1 | -7.56%
COC(=O)CNS(=O)(=O)c1ccc(OC)cc1 | -2.7%
O=c1cc(C(F)(F)F)[nH]c(=O)n1C1CCCCC1 | -12.1%
N#CC1=C(N)N(c2ccccc2)C2=C(C(=O)CCC2)C1c1ccccc1 (stereo unspecified) | -9.12%
C=CCn1cnc2scc(-c3ccccc3)c2c1=O | -17.6%
Cc1onc(-c2ccccc2)c1C(=O)N1CCOCC1 | -6.08%
O=C(CN1C(=O)c2ccccc2S1(=O)=O)N1CCc2ccccc21 | -11.2%
CC(=O)c1ccc(OCCN2CCOCC2)cc1 | -17.4%
COC(=O)c1ccc(CSc2nnc(NC(C)C)s2)cc1 | -15%
Cc1nc2nc(C)c(CCC(=O)N3CCN(c4ccccc4)CC3)c(C)n2n1 | 4.83%
Nc1ccc(-n2nncc2-c2ccco2)cc1 | -4.39%
O=C(CSc1ncnc2c1cnn2CCc1ccccc1)Nc1ccc(F)cc1 | -7.32%
Cc1cccc(S(=O)(=O)CC(=O)Nc2nc(-c3ccccc3)cs2)c1 | -1.62%

SMILES | inhibition
O=C(O)c1ccccc1NC(=S)NC(NC(=O)c1ccccc1[N+](=O)[O-])C(Cl)(Cl)Cl (stereo unspecified) | -10.3%
CCOC(=O)c1c(C)oc2cc(Br)c(OCC(N)=O)cc12 | -3.79%
CCN(CC)CCNc1ccc(Cl)cc1[N+](=O)[O-] | -12.3%
CSc1nc(C)nc2c1c(=O)n(C)c(=O)n2C | 68.3% (active)
CCOC(=O)c1ccc2c(c1)nc(SCC(=O)NC(C)C)n2CC | -12.9%
N#CCCN(CCC#N)c1nnc(-c2ccccc2)s1 | -13.8%
CCOC(=O)Nc1ccc2c(c1)N(C(=O)CCN1CCN(CCO)CC1)c1ccccc1CC2 | -25.9%
CC1CC(C)CN(C(=O)CSc2nnc(CSc3ncccn3)n2C)C1 (stereo unspecified) | -3.56%
CCC(C)Sc1nnc(-c2c[nH]c3ccccc23)n1CCOC (stereo unspecified) | -10.2%
COc1ccc(C(=O)Nc2ncc3c(n2)-c2ccccc2CC3)cc1 | -1.84%
O=C(CCS(=O)(=O)c1ccccc1)Nc1nc2c(s1)CCCC2 | 68.7% (active)
CC1Cc2ccccc2N1C(=O)c1cc2sccc2n1Cc1ccccc1 (stereo unspecified) | -10.7%
CCCc1nc2scc(-c3ccc(C)cc3)c2c(=O)n1N | 5.26%
Cc1cc(OCCOc2cccc3cccnc23)c(C)cc1Cl | -13.9%
Cn1c(=O)c2c(SCC(=O)N3CCOCC3)nc(C3CC3)nc2n(C)c1=O | 36.6%
O=S(=O)(c1cnccc1N1CCN(/N=C/c2ccc(Br)cc2)CC1)N1CCCCC1 | -2.5%
COc1ccccc1CNC(=O)c1ccc(SC)cc1OC | -11.5%
O=C(CNC(=O)Cc1ccccc1)NCC(=O)OCC(=O)c1ccccc1Cl | -4.92%
Cc1ccccc1OCc1nnc(SCC(=O)N2c3ccccc3Sc3ccc(Cl)cc32)o1 | 3.98%
Cc1onc(-c2ccccc2)c1C(=O)Nc1ccccc1C#N | 66.8% (active)
COc1ccc(NCc2nnc(SCc3ccccc3)n2-c2ccc(OC)cc2)cc1 | -14.5%

SMILES | inhibition
CN(C(=O)CSc1nnc(N)s1)c1c(N)n(Cc2ccccc2)c(=O)[nH]c1=O | -0.95%
CCCOn1c(-n2nc(C)cc2C)nc2ccccc2c1=O | -12.7%
CNC(=O)CN1C(=O)c2ccccc2S1(=O)=O | 58.4% (active)
CCN1CCN(C(=O)c2cc3cc4ccc(OC)cc4nc3s2)CC1 | -4.82%
CC1CN(c2cc(=O)n(Cc3ccc(F)cc3)c(=O)[nH]2)CC(C)O1 (stereo unspecified) | 70.7% (active)
COc1ccc(C2=NOC3(CC(=O)N(c4ccc(Cl)cc4)C3=O)C2)c(OC)c1 (stereo unspecified) | -9.65%
O=C(/C=C/c1ccccc1)N/C(=C/c1ccccc1)C(=O)Nc1ccccc1O | -4.44%
CCC(C)Sc1nc(C)nc2c1c(=O)n(C)c(=O)n2C (stereo unspecified) | 52.6% (active)
Oc1ccc(-c2onc3ccc(Cl)cc23)cc1 | 7.69%
Cc1ccccc1-n1c(C)cc(/C=N/NC(=O)c2ccc(CN3CCOCC3)cc2)c1C | -16%
CS(=O)(=O)n1nc(-c2ccccc2)nc1NCc1ccco1 | -17.7%
CC(=O)C1=C(C)NC(=O)NC1c1cc(Br)ccc1OCC#N (stereo unspecified) | -9.62%
COc1ccc(C2CC(c3ccc(C)cc3)Nc3nc(N)nn32)cc1 (stereo unspecified) | -3.47%
CCOc1ccc(S(=O)(=O)N2CCCCCC2)c2ccccc12 | -17.7%
O=C1c2ccccc2C(=O)N1CC1c2ccccc2CCN1S(=O)(=O)c1ccccc1 (stereo unspecified) | -13.2%
CCc1c(C)nc2cc(C)[nH]n2c1=O | -1.93%
O=C(c1cccc(F)c1)N1CCC(O)(c2cccnc2)CC1 | -11.3%
Cc1cc(C)c2nc(NC(=O)C3CCCO3)sc2c1 (stereo unspecified) | -2.38%
CCOc1ccccc1C1CC(c2ccccc2)Nc2nc(N)nn21 (stereo unspecified) | 64% (active)
